Reference: PubChem BioAssay (NCI)
Compounds without any hit were thinned out: in the full panel of roughly 83,000, 20% have a hit.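 Growth was measured after 48 h exposure to one concentration of compound in 96-well plates. Values under 10 count as active.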 Calls of active or inactive are those of the source.

How the values were obtained:
Assay in all cases: NCI-60 one-dose screen, 48 h (100 = growth as untreated, 0 = no growth, -100 = all killed)
Settings in all cases: 10 µM unless noted
[1] = test system: HCT-15 colon
[2] = test system: HT29 colon
[3] = test system: SNB-75 CNS
[4] = test system: SNB-19 CNS
[5] = test system: U251 CNS
[6] = test system: PC-3 prostate
[7] = test system: SK-MEL-5 melanoma
[8] = test system: UACC-62 melanoma
[9] = test system: LOX IMVI melanoma
[10] = test system: SK-MEL-28 melanoma

Measured: growth

COC(=O)c1nc(-c2ccccc2)oc1S(=O)(=O)n1nc(C)cc1N
inactive: [1] 46.9% | [2] 17.5% | [3] 82.3% | [4] 96.6% | [5] 101% | [6] 104% | [7] 92.3% | [8] 89.4% | [9] 76.8% | [10] 87.4%

COc1cccc(NC(=O)Nc2ccc(Nc3ncnc4[nH]c(C)c(C)c34)cc2)c1
inactive: [1] 94.1% | [2] 95.5% | [3] 82.2% | [4] 98.5% | [5] 90.3% | [6] 93.9% | [7] 102% | [8] 96.6% | [9] 99.7% | [10] 104%

C#C[C@@]1(O)[C@@H](CO)O[C@@H](n2cc(Cl)c3c(N)ccnc32)[C@@H]1O
inactive: [1] 50.8% | [2] 38.7% | [3] 140% | [4] 89.9% | [5] 16% | [6] 36.7% | [7] 70.8% | [8] 105% | [9] 42% | [10] 100%

C=C1C(=O)O[C@H]2[C@H]1CCC(/C=N/c1ncc(Br)cc1N)=C\CC[C@@]1(C)O[C@@H]21
inactive: [3] 85.3% | [4] 44.2% | [5] 47.9% | [6] 26.7% | [7] 39.9% | [8] 22.5%
active: [1] -45.3% | [2] -18.6% | [9] -75.3% | [10] -25.8%

CC(=O)ON1CCCC(P(=O)(OCOC(=O)C(C)(C)C)OCOC(=O)C(C)(C)C)C1=O (stereo not given)
inactive: [3] 25.4% | [6] 17.7%
active: [1] 3.57% | [2] -4.49% | [4] -7.66% | [5] -8.95% | [7] -55.7% | [8] -64.7% | [9] 9.18% | [10] -46.9%

C=C1C(=O)O[C@H]2[C@H]1CC/C(COC(=O)N1CCC[C@H]1C(=O)Nc1ccc(OC)c(C(N)=O)c1O)=C\CC[C@@]1(C)O[C@@H]21
active: [2] -8.09%
inactive: [1] 59.6% | [3] 84% | [4] 60.5% | [5] 51.6% | [6] 74.4% | [7] 63.7% | [8] 34.5% | [9] 43.4% | [10] 49.4%

c1cc(CNC23CC4CC(CC(C4)C2)C3)cc(C[N+](Cc2cccc(CNC34CC5CC(CC(C5)C3)C4)c2)(Cc2cccc(CNC34CC5CC(CC(C5)C3)C4)c2)Cc2cccc(CNC34CC5CC(CC(C5)C3)C4)c2)c1 (stereo not given)
active: [1] 3.19% [42 µM] | [2] -5.66% [42 µM] | [9] -4.47% [42 µM]
inactive: [3] 36.9% [42 µM] | [4] 31.2% [42 µM] | [5] 11.6% [42 µM] | [6] 43% [42 µM] | [7] 23.1% [42 µM] | [8] 30.3% [42 µM] | [10] 51.5% [42 µM]

O=c1[nH]nc(-c2ccccc2)c2sc(NC(=S)Nc3ccc(Cl)cc3)nc12
inactive: [1] 89.9% | [2] 74.8% | [3] 84.1% | [4] 102% | [5] 92.1% | [6] 92% | [7] 101% | [8] 92.6% | [9] 92.4% | [10] 110%

CCCCn1c2cc(OCc3cn(-c4ccc(Cl)cc4)nn3)ccc2c2ccnc(C)c21
active: [2] 6.28%
inactive: [1] 17.7% | [3] 32.8% | [4] 56.8% | [5] 21.8% | [6] 44.7% | [7] 38.9% | [8] 33% | [9] 20.1% | [10] 67.9%

Nc1ccccc1NS(=O)(=O)c1ccc(Cl)cc1
inactive: [1] 102% | [2] 91.7% | [3] 81.8% | [4] 96.6% | [5] 101% | [6] 91.5% | [7] 94.4% | [8] 91.4% | [9] 92.1% | [10] 96.8%

C=C(C)[C@@H]1CC[C@]2(C(=O)O)CC[C@]3(C)[C@H](CC[C@@H]4[C@@]5(C)C[C@@H](CC#Cc6ccc(Cl)cc6)C(=O)C(C)(C)[C@@H]5CC[C@]43C)[C@@H]12
active: [8] -20.2% | [10] -23.1%
inactive: [1] 45.5% | [2] 30.1% | [3] 70% | [4] 54% | [5] 28.1% | [6] 25.9% | [7] 51.8% | [9] 59.6%

CC1=C/C(=N\N=C2/C=C(C)CC(C)(C)C2)CC(C)(C)C1
inactive: [1] 106% | [2] 91.8% | [3] 94.9% | [4] 102% | [5] 96% | [6] 94.8% | [7] 99% | [8] 93.8% | [9] 100% | [10] 116%

CC(=O)OCC1SC(OC(C)=O)C(NC(=O)/C=C/CCl)C(OC(C)=O)C1OC(C)=O (stereo not given)
inactive: [1] 100% | [2] 102% | [3] 93.8% | [4] 111% | [5] 90.6% | [6] 86.8% | [7] 87.7% | [8] 98% | [9] 93.4% | [10] 112%

Nc1cc(N)c(S(=O)(=O)O)cc1N=Nc1cc([N+](=O)[O-])ccc1O
inactive: [1] 104% | [2] 102% | [3] 88.7% | [4] 98.8% | [5] 100% | [6] 87.1% | [7] 105% | [8] 92.1% | [9] 93.4% | [10] 102%

O=C1C(Cl)=C(Nc2ccc3c(c2NC2=C(Cl)C(=O)c4ccccc4C2=O)C(=O)c2ccccc2C3=O)C(=O)c2ccccc21
active: [2] 5.49% | [3] -15.1% | [7] -95.5% | [8] -62.6% | [9] 3.18%
inactive: [1] 15.6% | [4] 29.1% | [5] 14.3% | [6] 11% | [10] 47.1%

O=C1Nc2ccccc2C12C=C(c1ccccc1)Nc1c2c(-c2ccccc2)nn1-c1ccccc1 (stereo not given)
inactive: [1] 53.4% | [2] 46.1% | [3] 71% | [4] 64.3% | [5] 41.6% | [6] 32.2% | [7] 68.4% | [8] 91.9% | [9] 65.2% | [10] 82.2%

Cc1cccc(C)c1NCc1nnc(-c2ccco2)o1
inactive: [1] 103% | [2] 93.9% | [3] 85.5% | [4] 101% | [5] 96.9% | [6] 81% | [7] 96.3% | [8] 90.1% | [9] 93.5% | [10] 110%

C=C(C)[C@@H]1CC[C@]2(C(=O)OCCOCCOCC[P+](c3ccccc3)(c3ccccc3)c3ccccc3)CC[C@]3(C)[C@H](CC[C@@H]4[C@@]5(C)CC[C@H](OC(=O)C(Cl)Cl)C(C)(C)[C@@H]5CC[C@]43C)[C@@H]12
inactive: [1] 11.1% | [4] 17.6%
active: [2] 5.74% | [3] 8.83% | [5] -5.68% | [6] -23.4% | [7] -99.1% | [8] -39.3% | [9] -91.3% | [10] -43.9%

O=C(CN1N=C(c2ccc(F)cc2)CCC1=O)Nc1nccs1
inactive: [1] 99.3% | [2] 87% | [3] 92.2% | [4] 91.4% | [5] 101% | [6] 88.3% | [7] 98.4% | [8] 92.5% | [9] 98.9% | [10] 109%

O=C1Nc2ccc(Br)cc2/C1=N\N=C/c1cn(Cc2ccccc2)c2ccccc12
inactive: [1] 103% | [2] 91% | [3] 84.7% | [4] 98% | [5] 94.6% | [6] 75.1% | [7] 97.2% | [8] 79.4% | [9] 98.1% | [10] 105%

CCCCc1n(Cc2ccc3ccccc3c2)c2ccccc2[n+]1Cc1ccc2ccccc2c1
active: [1] -89.2% | [2] -74.8% | [3] -9.62% | [4] -92.5% | [5] -87.2% | [6] -76.8% | [7] -100% | [8] -92.3% | [9] -93.5% | [10] -92.9%

CN1CC=C(c2cc(NC(=O)Nc3ccc(Oc4ccnc(NC(=O)C5CC5)c4)c(F)c3)cc(C(F)(F)F)c2)CC1
active: [1] 5.35% | [2] -13.6% | [3] -76.4% | [4] 2.04% | [5] -1.77% | [6] 3.71% | [7] -43.9% | [8] -22.1% | [9] -46.5% | [10] -1.25%

COc1ccc2c(c1)/C(=C1\S/C(=N/c3nnc(C)s3)NC1=O)C(=O)N2Cc1ccc(Cl)cc1
inactive: [1] 28% | [2] 54.7% | [3] 71% | [4] 35.7% | [5] 26% | [6] 36.6% | [7] 30.9% | [8] 32.8% | [9] 39.4% | [10] 49.2%

COc1ccc2nc3c(n2c1)C(=O)C(=O)c1ccccc1-3
inactive: [2] 64% | [6] 22.3%
active: [1] -60.2% | [3] -54.4% | [4] -30.9% | [5] -59.4% | [7] -99.5% | [8] -91.1% | [9] -68.4% | [10] -83.2%

NS(=O)(=O)c1ccc(C2C3=C(CCCC3=O)OC3=C2C(=O)c2ccccc2C3=O)cc1 (stereo not given)
active: [1] 2.23% | [2] -29.3% | [3] -99.5% | [4] -1.37% | [5] -86.7% | [6] -1.42% | [7] -95.3% | [8] -59.7% | [9] -72.7% | [10] -57.5%

O=c1[nH]c(-c2cccc(F)c2)cc2cc(F)ccc12
active: [2] 6.64%
inactive: [1] 16.7% | [3] 12.1% | [4] 26.6% | [5] 21.6% | [6] 16.3% | [7] 42.2% | [8] 36.4% | [9] 43.3% | [10] 61.7%
